Test results as given in PubChem BioAssay (EPA / NIEHS).
Activity calls are given as the source filed them. The calls were made as follows: active = hit-call score of the fitted dose curve at least 0.9, where 1 is the maximum; inactive = score below 0.9.

The molecules below were run on Pyruvate Dehydrogenase Kinase 4 (PDK4), PDK4 (gene 5166) (assay: LTEA_HepaRG_PDK4: Life Technologies and Expression Analysis (LTEA) Assay for Pyruvate Dehydrogenase Kinase 4 (PDK4) using HepaRG (AID 2283525)). Conditions: mRNA level, 48 h; actives raise or lower the signal.
Method: LTEA_HepaRG is a cell based, multiplexed-readout assay that uses HepaRG, a human liver cell line, with measurements taken at 48 hours after chemical dosing on a 96-well plate.LTEA_HepaRG_PDK4 is one of 102 assay component(s) measured in the LTEA HepaRG cell culture assay. It is a marker of Diseases associated with PDK4 including Platelet Glycoprotein Iv Deficiency and Diabetes Mellitus, Noninsulin-Dependent.Data from the assay component LTEA_HepaRG_PDK4 was analyzed into 1 endpoint. This assay endpoint, LTEA_HepaRG_PDK4, was analyzed with bidirectional fitting relative to DMSO as the negative control and baseline of activity. Using a type of inducible reporter, measures of mRNA induction for gain or loss-of-signal activity can be used to understand regulation of transcription factor activity. To generalize the intended target to other relatable targets, this assay endpoint is annotated to the kinase intended target family, where the subfamily is serine/threonine kinase.
A total of 1060 chemcials from the ToxCast library were tested in eight-point concentration-response experiments. Cell culture and cytotoxicity assays were conducted at Thermo Fisher Scientific's Custom Services facility (Madison, WI). A single lot of human HepaRG cells (Thermo Fisher Scientific, Frederick, MD) was used for the cell culture experiments. 96-well format collagen type I coated plates of human HepaRG cells were prepared using established methods. Briefly, cryopreserved HepaRG cells were thawed, plated at a density of approximately 100,000 cells/well in HepaRG Thaw, Plate, and General Purpose media (HPRG770, Thermo Fisher Scientific), and incubated for 48 hours. 0.5% DMSO was selected as vehicle control to balance the requisite need of DMSO in HepaRG cultures to maintain differentiation (for example, baseline metabolism, proportions of hepatocytes vs. cholangiocytes), while enabling further hepatic receptor pathway activation (for example, PXR and CAR) in response to chemical exposure. 48 hours after plating, the culture medium was replaced with HepaRG Serum-Free Incudtion Media. Cells were exposed to each test chemical in duplicate and maintained in CO2 incubators for another 48 hours. Chemical plates were thawed to room temperature and 200x concentrations of treatment groups were prepared. 8-point conentration-reponse curves were made with the highest exposure at 100 uM, followed by half-log dilutions, all in 0.5% DMSO. Each test plate contained variouse controls, induction positive controls (1mM phenobarbital), cytotoxicity positive controls ([…] aflatoxin B1), vehicle controls (0.5% DMSO), and total lysis controls (0.5% DMSO). Cell morphology images were taken using an Essen IncuCyte FLR automated microscope, with six 96-well plates imaged in about 24 minutes. Images were captured and exported and JPEG files. Spent culture media was transfered to black-well plates for the LDH assay, and remaining media was sorted at -80 C for later use. Cells were treated with RLT buffer and frozen until shipped for gene expression analysis. Total RNA was isolated from the cell suspension in 75 uL of Buffer RLT (Qiagen, Germantown, MD 20874) by Quintiles/Expression Analysis (Durham, NC) using a custom isolation procedure. Total RNA from each plate well was transferred to a preamplification plate. Fluidigm's 96.96 Dynamic ArrayTM (Fluidigm, Amsterdam, the Netherlands) technology was used for gene expression analyses by quantitative reverse transcription polymerase chain reaction (qRT-PCR, performed by Quintiles/Expression Analysis, Durham, NC)89. Standard TaqManTM Assays (Applied Biosystems/ThermoFisher Scientific, Foster City, CA) were used to assess the expression of 93 genes selected based on their selectivity and sensitivity to important hepatic receptors known to be modulated by environmental chemicals; importance in human hepatocyte functionality; and hepatotoxicity. […]

outcome, inactive:
CS(=O)(=O)c1ccc([C@@H](CC2CCCC2)C(=O)Nc2cnccn2)cc1Cl, OCC(CO)(CBr)CBr, CCCCC(CC)C(=O)O (stereo not given), CN(C)CCOC(c1ccccc1)c1ccccc1, O=C(c1ccccc1)c1ccccc1, CCC(C)c1ccccc1O (stereo not given), CCCCCCCCCCCCCCC, CC(=O)Nc1ccc(O)cc1, O=C1NS(=O)(=O)c2ccccc21, CCCCC=O

AC50, active:
CCCCCCCCCCCCOS(=O)(=O)O 36.9 µM, Cc1[nH]nc2c1N=C(c1ccccc1Cl)c1cc([N+](=O)[O-])ccc1N2 0.37 µM, CN(Cc1cnc2nc(N)nc(N)c2n1)c1ccc(C(=O)N[C@@H](CCC(=O)O)C(=O)O)cc1 0.515 µM, CCCCc1oc2ccccc2c1C(=O)c1cc(I)c(OCCN(CC)CC)c(I)c1 59.2 µM, O=C(CCCN1CCC(O)(c2ccc(Cl)cc2)CC1)c1ccc(F)cc1 69.4 µM
